Among all 5,500 compounds or so, about 2,000 (36%) were called active. Another 18% or so got no clear call; they are omitted. No stated cut-off is given here; in the data, active means normalized growth mostly below about 0.91 (no sharp cut-off); inconclusive means no clear call, values can overlap the other calls; inactive means mostly above about 0.92. The list shows a part of the results.
Experiment: chemical genetic growth profiling, strain panel (AID 1159580);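 further: tested at 20 µM; growth read once vehicle control cultures reached saturation at 30 °C; 1 = growth at the plate median or of vehicle wells; lower values mean less growth of the strain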
Conditions: growth OD
[1] = S. cerevisiae deletion strains, locus YAL013W, strain DEP1, hits give low values
[2] = S. cerevisiae deletion strains, locus YBR229C, strain ROT2, hits give low values
[3] = S. cerevisiae deletion strains, locus YDL101C, strain DUN1, hits give low values
[4] = S. cerevisiae deletion strains, locus YDL134C, strain PPH21, hits give low values
[5] = S. cerevisiae deletion strains, locus YDR150W, strain NUM1, hits give low values
[6] = S. cerevisiae deletion strains, locus YEL061C, strain CIN8, hits give low values
[7] = S. cerevisiae deletion strains, locus YGR078C, strain PAC10, hits give low values
[8] = S. cerevisiae deletion strains, locus YHR030C, strain SLT2, hits give low values
[9] = S. cerevisiae deletion strains, locus YHR087W, strain rtc3, hits give low values
[10] = S. cerevisiae deletion strains, locus YJR043C, strain POL32, hits give low values
[11] = S. cerevisiae deletion strains, locus YJR075W, strain HOC1, hits give low values
[12] = S. cerevisiae deletion strains, locus YLR039C, strain RIC1, hits give low values
[13] = S. cerevisiae deletion strains, locus YLR058C, strain SHM2 (second series), hits give low values
[14] = S. cerevisiae deletion strains, locus YLR085C, strain ARP6, hits give low values
[15] = S. cerevisiae deletion strains, locus YLR262C, strain YPT6, hits give low values
[16] = S. cerevisiae deletion strains, locus YML094W, strain GIM5, hits give low values
[17] = S. cerevisiae deletion strains, locus YMR219W, strain ESC1, hits give low values
[18] = S. cerevisiae deletion strains, locus YMR263W, strain SAP30, hits give low values
[19] = S. cerevisiae deletion strains, locus YNL153C, strain GIM3, hits give low values
[20] = S. cerevisiae deletion strains, locus YNL298W, strain CLA4 (second series), hits give low values
[21] = S. cerevisiae deletion strains, locus YNL322C, strain KRE1, hits give low values
[22] = S. cerevisiae deletion strains, locus YNR030W, strain Alg12, hits give low values
[23] = S. cerevisiae deletion strains, locus YPL055C, strain LGE1, hits give low values
[24] = S. cerevisiae deletion strains, locus YPL241C, strain CIN2, hits give low values
[25] = S. cerevisiae deletion strains, locus YPR135W, strain CTF4, hits give low values
[26] = S. cerevisiae strains, strain wild type, hits give low values
[27] = S. cerevisiae deletion strains, locus YAR019C, strain CDC15, hits give low values
[28] = S. cerevisiae deletion strains, locus YBL105C, strain PKC1, hits give low values
[29] = S. cerevisiae deletion strains, locus YBR135W, strain CKS1, hits give low values
[30] = S. cerevisiae deletion strains, locus YBR136W, strain MEC1, hits give low values
[31] = S. cerevisiae deletion strains, locus YBR160W, strain CDC28, hits give low values
[32] = S. cerevisiae deletion strains, locus YDL017W, strain CDC7, hits give low values
[33] = S. cerevisiae deletion strains, locus YDL028C, strain MPS1, hits give low values
[34] = S. cerevisiae deletion strains, locus YDL108W, strain KIN28, hits give low values
[35] = S. cerevisiae deletion strains, locus YDL132W, strain cdc53, hits give low values
[36] = S. cerevisiae deletion strains, locus YDL214C, strain PRR2, hits give low values
[37] = S. cerevisiae deletion strains, locus YDR052C, strain DBF4, hits give low values
[38] = S. cerevisiae deletion strains, locus YDR054C, strain cdc34, hits give low values
[39] = S. cerevisiae deletion strains, locus YDR226W, strain ADK1, hits give low values
[40] = S. cerevisiae deletion strains, locus YDR477W, strain SNF1, hits give low values
[41] = S. cerevisiae deletion strains, locus YER123W, strain YCK3, hits give low values
[42] = S. cerevisiae deletion strains, locus YER133W, strain GLC7, hits give low values
[43] = S. cerevisiae deletion strains, locus YFL009W, strain cdc4, hits give low values
[44] = S. cerevisiae deletion strains, locus YFL029C, strain CAK1, hits give low values
[45] = S. cerevisiae deletion strains, locus YFR003C, strain YPI1, hits give low values
[46] = S. cerevisiae deletion strains, locus YFR019W, strain FAB1, hits give low values
[47] = S. cerevisiae deletion strains, locus YFR028C, strain CDC14, hits give low values
[48] = S. cerevisiae deletion strains, locus YGR040W, strain KSS1, hits give low values
[49] = S. cerevisiae deletion strains, locus YGR052W, strain FMP48, hits give low values
[50] = S. cerevisiae deletion strains, locus YGR092W, strain DBF2, hits give low values
[51] = S. cerevisiae deletion strains, locus YHR079C, strain IRE1, hits give low values
[52] = S. cerevisiae deletion strains, locus YHR082C, strain KSP1, hits give low values
[53] = S. cerevisiae deletion strains, locus YHR205W, strain SCH9, hits give low values
[54] = S. cerevisiae deletion strains, locus YIL147C, strain SLN1, hits give low values
[55] = S. cerevisiae deletion strains, locus YJL095W, strain BCK1, hits give low values
[56] = S. cerevisiae deletion strains, locus YJL128C, strain PBS2, hits give low values
[57] = S. cerevisiae deletion strains, locus YJL157C, strain FAR1, hits give low values
[58] = S. cerevisiae deletion strains, locus YJR016C, strain ILV3, hits give low values
[59] = S. cerevisiae deletion strains, locus YJR066W, strain TOR1 (second series), hits give low values
[60] = S. cerevisiae deletion strains, locus YJR066W, strain TOR1, hits give low values
[61] = S. cerevisiae deletion strains, locus YKL048C, strain ELM1, hits give low values
[62] = S. cerevisiae deletion strains, locus YKL067W, strain YNK1, hits give low values
[63] = S. cerevisiae deletion strains, locus YKL101W, strain HSL1, hits give low values
[64] = S. cerevisiae deletion strains, locus YKL193C, strain SDS22, hits give low values
[65] = S. cerevisiae deletion strains, locus YKL203C, strain TOR2, hits give low values
[66] = S. cerevisiae deletion strains, locus YLR113W, strain HOG1, hits give low values
[67] = S. cerevisiae deletion strains, locus YLR133W, strain CKI1, hits give low values
[68] = S. cerevisiae deletion strains, locus YLR403W, strain SFP1, hits give low values
[69] = S. cerevisiae deletion strains, locus YML070W, strain DAK1, hits give low values
[70] = S. cerevisiae deletion strains, locus YMR001C, strain CDC5, hits give low values
[71] = S. cerevisiae deletion strains, locus YMR205C, strain PFK2 (second series), hits give low values
[72] = S. cerevisiae deletion strains, locus YMR277W, strain FCP1, hits give low values
[73] = S. cerevisiae deletion strains, locus YNL006W, strain LST8, hits give low values
[74] = S. cerevisiae deletion strains, locus YNL020C, strain ARK1, hits give low values
[75] = S. cerevisiae deletion strains, locus YNL161W, strain CBK1, hits give low values
[76] = S. cerevisiae deletion strains, locus YNL183C, strain NPR1, hits give low values
[77] = S. cerevisiae deletion strains, locus YNL207W, strain RIO2, hits give low values
[78] = S. cerevisiae deletion strains, locus YNL222W, strain SSU72, hits give low values
[79] = S. cerevisiae deletion strains, locus YNL307C, strain MCK1 (second series), hits give low values
[80] = S. cerevisiae deletion strains, locus YOL078W, strain AVO1, hits give low values
[81] = S. cerevisiae deletion strains, locus YOL136C, strain PFK27, hits give low values
[82] = S. cerevisiae deletion strains, locus YOR061W, strain CKA2, hits give low values
[83] = S. cerevisiae deletion strains, locus YOR119C, strain RIO1, hits give low values
[84] = S. cerevisiae deletion strains, locus YOR231W, strain MKK1, hits give low values
[85] = S. cerevisiae deletion strains, locus YOR329C, strain SCD5, hits give low values
[86] = S. cerevisiae deletion strains, locus YPL031C, strain PHO85, hits give low values
[87] = S. cerevisiae deletion strains, locus YPL153C, strain RAD53, hits give low values
[88] = S. cerevisiae deletion strains, locus YPL204W, strain HRR25, hits give low values
[89] = S. cerevisiae deletion strains, locus YPL209C, strain IPL1, hits give low values
[90] = S. cerevisiae deletion strains, locus YPL256C, strain CLN2, hits give low values
[91] = S. cerevisiae deletion strains, locus YPR025C, strain CCL1, hits give low values
[92] = S. cerevisiae deletion strains, locus YPR106W, strain ISR1, hits give low values
[93] = S. cerevisiae deletion strains, locus YPR111W, strain DBF20, hits give low values
[94] = S. cerevisiae deletion strains, strain NNK1, hits give low values
[95] = S. cerevisiae deletion strains, strain TSCII, hits give low values

Measured: normalized growth

COc1ccc(OC)c(CNC(=O)Cc2cccs2)c1
inactive: [1] 1.01 | [2] 1.03 | S. cerevisiae deletion strains, locus YCL061C, strain MRC1, hits give low values 1.03 | [3] 1.05 | [4] 0.997 | [5] 0.993 | [6] 0.995 | [7] 1.04 | [8] 1.04 | [9] 0.952 | [10] 1.03 | [11] 0.998 | [12] 1.04 | [13] 0.988 | [14] 0.994 | [15] 1.01 | [16] 0.962 | [17] 0.996 | [18] 1.01 | [19] 1.03 | [20] 1 | [21] 1 | [22] 1 | [23] 0.961 | [24] 0.983 | [25] 1.06 | [26] 1.01

COc1ccc(Br)c(C(=O)/C(C#N)=C/c2cccs2)c1
active: [27] 0.765 | [3] 0.676 | [35] 0.871 | [36] 0.221 | [38] 0.696 | [40] 0.197 | [41] 0.122 | [42] 0.187 | [43] 0.861 | [44] 0.724 | [46] 0.149 | [48] 0.229 | [49] 0.205 | [50] 0.178 | [8] 0.125 | [51] 0.132 | [52] 0.15 | [53] 0.0479 | [55] 0.146 | [57] 0.181 | [59] 0.252 | [60] 0.146 | [61] 0.234 | [62] 0.262 | [63] 0.307 | [64] 0.787 | [65] 0.2 | [66] 0.23 | [67] 0.224 | [68] 0.081 | [69] 0.177 | [71] 0.287 | [72] 0.814 | [73] 0.875 | [74] 0.22 | [75] 0.836 | [76] 0.151 | [78] 0.861 | [79] 0.169 | [80] 0.722 | [81] 0.139 | [82] 0.344 | [83] 0.249 | [84] 0.187 | [86] 0.179 | [87] 0.198 | [88] 0.189 | [90] 0.16 | [92] 0.886 | [94] 0.676 | [95] 0.736
inactive: [28] 0.94 | [29] 0.903 | [30] 0.922 | [31] 0.921 | [32] 0.921 | [33] 0.909 | [34] 0.904 | [37] 0.929 | [39] 0.908 | [45] 0.918 | [47] 0.913 | [54] 0.919 | [56] 0.874 | [58] 0.915 | [70] 0.921 | [77] 0.917 | [85] 0.929 | [89] 0.926 | [91] 0.914 | [93] 0.935

Cc1ccc(NC(=O)CC#N)c(C)c1
inactive: [1] 1.01 | [2] 1 | [3] 0.979 | [4] 1.01 | [5] 0.895 | [6] 1.03 | [7] 1.01 | S. cerevisiae deletion strains, locus YGR229C, strain SMI1, hits give low values 0.986 | [8] 0.959 | [9] 0.995 | [10] 0.96 | [11] 1.04 | S. cerevisiae deletion strains, locus YKL190W, strain CNB1, hits give low values 0.998 | [12] 0.974 | [13] 1 | [14] 1.05 | [15] 0.973 | [16] 1.04 | [17] 1.02 | [18] 0.998 | S. cerevisiae deletion strains, locus YMR307W, strain GAS1, hits give low values 1.03 | [19] 1.01 | [20] 0.988 | [21] 1.01 | [22] 1.02 | S. cerevisiae deletion strains, locus YOL006C, strain TOP1, hits give low values 0.951 | [23] 1.1 | [24] 1.03 | [25] 1.01 | [26] 0.976

O=C(Nc1ccc(SC(F)(F)F)cc1)Nc1ccc(Oc2cccc(C(F)(F)F)c2)nc1
active: [8] 0.769
inactive: [27] 0.995 | [28] 0.989 | [29] 0.992 | [30] 0.987 | [31] 0.992 | [32] 0.996 | [33] 0.988 | [3] 0.997 | [34] 0.993 | [35] 0.995 | [36] 0.941 | [37] 0.996 | [38] 0.994 | [39] 0.987 | [40] 0.982 | [41] 0.949 | [42] 0.95 | [43] 0.988 | [44] 0.996 | [45] 0.991 | [46] 0.921 | [47] 0.999 | [48] 0.975 | [49] 0.973 | [50] 0.995 | [51] 0.883 | [52] 1.05 | [53] 0.957 | [54] 0.994 | [55] 0.975 | [56] 0.946 | [57] 0.937 | [58] 1 | [59] 1.02 | [60] 1.02 | [61] 0.972 | [62] 0.956 | [63] 0.949 | [64] 1 | [65] 0.991 | [66] 0.873 | [67] 0.954 | [68] 0.977 | [69] 0.964 | [70] 0.996 | [71] 0.974 | [72] 0.996 | [73] 0.989 | [74] 0.947 | [75] 0.984 | [76] 1.01 | [77] 0.996 | [78] 0.991 | [79] 0.884 | [80] 1 | [81] 0.907 | [82] 0.983 | [83] 1.03 | [84] 0.958 | [85] 0.984 | [86] 0.97 | [87] 0.99 | [88] 0.958 | [89] 0.992 | [90] 0.897 | [91] 0.988 | [92] 0.992 | [93] 0.972 | [94] 0.999 | [95] 1

Reference: PubChem BioAssay AID1159580 (chemical genetic matrix, 2015)
